{
  "source": "patent US20240035010",
  "about": "“COMPOSITIONS COMPRISING A VARIANT POLYPEPTIDE AND USES THEREOF” (Arbor Biotechnologies, Inc., published 2024)",
  "binders": {"B1": {"name": "VEGFA crRNA ; VEGFA target (ssRNA ; dsDNA)", "RNA": "CUUGUUGUAUAUGUCCUUUUAUAGGUAUUAAACAACUCCAGACCACCAAUGGGCAC", "DNA 1": "TCCAGACCACCAATGGGCAC", "DNA 2": "GTGCCCATTGGTGGTCTGGA"}, "B2": {"name": "AAVS1 crRNA ; AAVS1 target (ssRNA ; dsDNA)", "RNA": "CUUGUUGUAUAUGUCCUUUUAUAGGUAUUAAACAACUGAGAAUGGUGCGUCCUAGG", "DNA 1": "TGAGAATGGTGCGTCCTAGG", "DNA 2": "CCTAGGACGCACCATTCTCA"}, "B3": {"name": "EMX1 crRNA ; EMX1 target (ssRNA ; dsDNA)", "RNA": "CUUGUUGUAUAUGUCCUUUUAUAGGUAUUAAACAACCCGCCGCUUCCUGAGCCAUC", "DNA 1": "CCGCCGCTTCCTGAGCCATC", "DNA 2": "GATGGCTCAGGAAGCGGCGG"}},
  "conditions_in_all_cases": "tags: pcDNA3.1 expression",
  "key": {"[1]": {"molecular_target": "T1, variant nuclease E154G/L38G/K221G combination (P14R, D32R, I61R, E311R, E154G, L38G, K221G)", "T1 chain": "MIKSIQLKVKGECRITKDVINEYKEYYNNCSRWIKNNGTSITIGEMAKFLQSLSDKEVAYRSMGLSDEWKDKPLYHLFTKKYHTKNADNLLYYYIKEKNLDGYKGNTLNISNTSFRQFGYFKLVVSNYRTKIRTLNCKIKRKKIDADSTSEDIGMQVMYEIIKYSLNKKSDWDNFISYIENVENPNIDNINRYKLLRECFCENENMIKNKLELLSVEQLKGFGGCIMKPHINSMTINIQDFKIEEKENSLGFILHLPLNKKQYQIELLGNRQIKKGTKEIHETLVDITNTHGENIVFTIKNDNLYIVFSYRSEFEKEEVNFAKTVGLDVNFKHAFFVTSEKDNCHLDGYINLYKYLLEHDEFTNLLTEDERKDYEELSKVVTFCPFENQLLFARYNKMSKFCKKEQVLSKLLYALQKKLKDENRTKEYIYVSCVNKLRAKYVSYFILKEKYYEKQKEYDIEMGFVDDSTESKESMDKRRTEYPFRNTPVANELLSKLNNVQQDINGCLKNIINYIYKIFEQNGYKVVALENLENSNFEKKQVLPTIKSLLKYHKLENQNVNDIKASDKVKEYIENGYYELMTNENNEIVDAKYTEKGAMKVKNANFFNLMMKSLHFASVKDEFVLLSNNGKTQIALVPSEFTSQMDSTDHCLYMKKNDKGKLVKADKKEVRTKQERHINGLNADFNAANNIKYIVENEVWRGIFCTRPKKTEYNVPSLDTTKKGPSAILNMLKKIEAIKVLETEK", "experiment": "cell_activity; PAM 5'-TTTA-3'", "description": "(§1) Approximately 16 hours prior to transfection, 25,000 HEK293T cells in DMEM/10% FBS+Pen/Strep (D10 media) were plated into each well of a 96-well plate. On the day of transfection, the cells were 70-90% confluent. For each well to be transfected, a mixture of Lipofectamine 2000™ and Opti-MEM™ was prepared and incubated at room temperature for 5 minutes (Solution 1). After incubation, the Lipofectamine 2000™:Opti-MEM™ mixture was added to a separate mixture containing nuclease plasmid, RNA guide plasmid, and Opti-MEM™ (Solution 2). In the case of negative controls, the RNA guide plasmid was not included in Solution 2. Solutions 1 and 2 were mixed by pipetting up and down, then incubated at room temperature for 25 minutes. Following incubation, the Solution 1 and 2 mixture was added dropwise to each well of a 96-well plate containing the cells. Approximately 72 hours post transfection, cells were trypsinized by adding TrypLE™ to the center of each well and incubating at 37° C. for approximately 5 minutes. D10 media was then added to each well and mixed to resuspend cells. The resuspended cells were centrifuged at 500 g for 10 minutes to obtain a pellet, and the supernatant was discarded. […]\n(§2) The percentage of NGS reads containing indels (% indels) were calculated. […]"}, "[2]": {"molecular_target": "T1, variant nuclease E154G/L38G/K221G …", "experiment": "cell_activity; PAM 5'-TTTG-3'", "description": "as §1, §2"}, "[3]": {"molecular_target": "T1, variant nuclease E154G/L38G/K221G …", "experiment": "cell_activity; PAM 5'-ATTG-3'"}},
  "data": [
    {"binder": "B1", "values": [
      {"measurement": "indel activity", "setting": "[1]", "value": "0.06 fold of WT"}
    ]},
    {"binder": "B2", "values": [
      {"measurement": "indel activity", "setting": "[2]", "value": "0.19 fold of WT"}
    ]},
    {"binder": "B3", "values": [
      {"measurement": "indel editing activity", "setting": "[3]", "value": "0.17 fold of WT"}
    ]}
  ]
}
